Consider 36 compounds from PubChem BioAssay AID588765 (NMMLSC, 2011).

Several values for one entry are separate records, joined by “and”; a condition that tells them apart may be missing. Equal entries are not always repeated. The whole screen tested about 1,100 compounds, of which fewer than 10 were called active.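 Rule for the calls: active = percent response below a set limit in fluorescence channel 1 and below 50% in channel 8; inactive = the rest.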 The list is a sample of the results.

The experiment can be described thus: compound fluorescence in dual-transfected Am2.2 cells, confirmation, artefact control for beta2AR agonist internalization project, cell-based, FAP fluorogen, flow cytometry, cherry pick 1 (AID 588765).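 Note: low percent response here flags compound autofluorescence meaning a false positive.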 The conditions noted are these: fluorescence counterscreen, at 10 µM, stronger effect = lower value; percent response FL8: measured here: FL8 channel fluorescence. Background: A flow cytometer gives signals particle by particle.
`O=C1C(=O)N(CC2COc3ccccc3O2)c2ccccc21` (configuration not stated): the percent response FL1 was 108% (inactive) and the percent response FL8 amounted to 112%.

With `COc1ccc(-n2nc3c(N4CCC(C(=O)NCc5ccccc5)CC4)nnc(C)c3c2C)cc1`, the percent response FL1 is 130% (inactive) and the percent response FL8 came out at 115%.

In the case of `CCCOc1ccc(C(=O)C(CCC(CNCC)C(=O)c2ccc(OCCC)cc2)CNCC)cc1` (configuration not stated), the percent response FL1 is 82.8% (inactive) and the percent response FL8 stood at 76.7%.

As to `O=C(NCCCn1ccnc1)C1CCCN(S(=O)(=O)c2cc(Cl)ccc2Cl)C1` (configuration not stated), the percent response FL1 was 8.86% (inactive) and the percent response FL8 was found to be 109%.

`COc1cc(C#Cc2ccc3cc(CCCO)oc(=O)c3c2)cc(OC)c1`: the percent response FL1 is 92.6% (inactive) and the percent response FL8 amounted to 102%.

On to `CCCCCCCCCCOC(=O)Cn1c(COc2ccc(C)cc2)[n+](C)c2ccccc21`, for which the percent response FL1 is 120% (inactive) and the percent response FL8 turned out to be 113%.

For the compound `CC(=O)c1ccc(NC(=O)c2ccc3c(Cl)c4c(nc3c2)CCCC4)cc1`, the percent response FL1 is 52.7% (inactive) and the percent response FL8 was found to be 89.7%.

In the case of `CCOC(=O)c1ccc(NC(=O)Cn2nnc(-c3ccc(C)cc3)n2)cc1`, the percent response FL1 was 12.2% (inactive) and 8.97% (inactive); the percent response FL8 is 98.7% and 110%.

Regarding `O=S(=O)(Nc1ccc2[nH]ncc2c1)c1ccccc1Cl`, the percent response FL1 is 86% (inactive) and the percent response FL8 turned out to be 87.7%.

Take `COc1ccc(C(CCNCc2ccccc2F)c2ccc(F)cc2)cc1` (configuration not stated): the percent response FL1 was 101% (inactive) and the percent response FL8 amounted to 110%.

With `Cc1cc(S(=O)(=O)N2CCOCC2)ccc1OCC(=O)Nc1cccc(C(F)(F)F)c1`, the percent response FL1 was 97.5% (inactive) and the percent response FL8 stood at 108%.

On to `CC(CCc1ccccc1)NCC(O)c1cccc([N+](=O)[O-])c1` (configuration not stated), for which the percent response FL1 was 120% (inactive) and the percent response FL8 amounted to 128%.

Consider `CCOc1ccc(NC(=O)COc2ccc(S(=O)(=O)N3CCCC3)cc2)cc1`, for which the percent response FL1 was 109% (inactive) and the percent response FL8 was determined as 101%.

Turning to `CCCN(CCc1ccccc1)C1CCc2c(O)cccc2C1` (configuration not stated), the percent response FL1 was 103% (inactive) and the percent response FL8 was 98.5%.

As to `Oc1ccc(N=Cc2sc3ccccc3c2Cl)cc1`, the percent response FL1 is 99.5% (inactive) and the percent response FL8 amounted to 93.9%.

As to `O=C(Nc1ccc2c(c1)OCCO2)C(c1ccc(F)cc1)N1CCCCC1` (configuration not stated), the percent response FL1 was 114% (inactive) and the percent response FL8 was 111%.

Take `CSc1ccc(CCNC(=O)C2CCN(c3nnc(-n4cccc4)s3)CC2)cc1`: the percent response FL1 is 45.7% (inactive) and the percent response FL8 turned out to be 94.2%.

Take `N#Cc1cccc(NC(=O)COC(=O)c2ccccc2C(=O)c2ccc(Cl)c([N+](=O)[O-])c2)c1`: the percent response FL1 is 100% (inactive) and the percent response FL8 was 89%.

Regarding `CC(=O)Nc1ccc(CN2CCC(Oc3ccc(C(=O)N4CCCC4)cc3)CC2)cc1`, the percent response FL1 was 109% (inactive) and the percent response FL8 was 109%.

Regarding `COc1ccc(S(=O)(=O)N2CCCC(C(=O)Nc3ccc(NC(=O)c4ccccn4)cc3)C2)cc1` (configuration not stated), the percent response FL1 is 45.3% (inactive) and the percent response FL8 amounted to 95.6%.

In the case of `CC(=O)Nc1ccc(Nc2c3ccccc3nc3ccccc23)cc1`, the percent response FL1 is 68.8% (inactive) and the percent response FL8 was found to be 126%.

With `C=CCNC(=S)N/N=C/c1ccc(C)s1`, the percent response FL1 is 100% (inactive) and the percent response FL8 is 93.3%.

Turning to `CCN1CCC2(CC1)N=C(c1ccc(F)cc1)C(=S)N2C(=O)c1ccc(C)cc1`, the percent response FL1 is 98.4% (inactive) and the percent response FL8 is 96.3%.

As for `Cc1ccc(Cl)cc1NC(=O)CN1CCN(S(=O)(=O)N2CCOCC2)CC1`, the percent response FL1 is 99.8% (inactive) and the percent response FL8 is 93.1%.

`CSc1ccc(CNC(=O)c2ccc(NC(=O)C3=CSCCO3)cc2)cc1`: the percent response FL1 is 16.2% (inactive) and the percent response FL8 stood at 99.4%.

In the case of `Cc1ccc(Sc2cc(N3CCOCC3)nc(-c3ccccc3)n2)cc1`, the percent response FL1 was 29.8% (inactive) and the percent response FL8 was found to be 111%.

As for `COc1ccc(OC)c(NC(=O)c2sc3nc(C)cc(C)c3c2N)c1`, the percent response FL1 is 45.6% (inactive) and the percent response FL8 worked out at 111%.

With `CC(=O)c1cccc(NC(=O)COc2ccc(S(=O)(=O)N3CCOCC3)cc2)c1`, the percent response FL1 is 112% (inactive) and the percent response FL8 amounted to 104%.

On to `CCOc1ccccc1N1C(=O)CC(Sc2nccc(C)n2)C1=O` (configuration not stated), for which the percent response FL1 is 100% (inactive) and the percent response FL8 stood at 97.2%.

`O=C(C1CCN(c2nnc(-n3cccc3)s2)CC1)N1CCc2ccccc2C1`: the percent response FL1 was 128% (inactive) and the percent response FL8 came to 104%.

Consider `COc1ccc2c(c1OC)C(=O)OC2Nc1nc(-c2ccccc2)cs1` (configuration not stated), for which the percent response FL1 is 104% (inactive) and the percent response FL8 was determined as 92.1%.

Consider `OC(CNCc1ccc(Cl)c(Cl)c1)c1ccccc1` (configuration not stated), for which the percent response FL1 is 106% (inactive) and the percent response FL8 came to 113%.

On to `COc1ccc(OC)c(S(=O)(=O)N(C)CC(=O)N2CCN(c3ccccc3)CC2)c1`, for which the percent response FL1 was 95.4% (inactive) and 98.5% (inactive); the percent response FL8 was 99.7% and 105%.

Turning to `CCOc1ccccc1NC(=O)COc1ccc(S(=O)(=O)N2CCCC2)cc1`, the percent response FL1 was 110% (inactive) and the percent response FL8 was 107%.

As for `COc1ccc(-c2ccnc(SCC(=O)N3CCOCC3)n2)cc1`, the percent response FL1 was 103% (inactive) and the percent response FL8 was 100%.

On to `Cc1ccc(OCC(=O)Nc2ccc(-c3nc4ncccc4o3)cc2)cc1`, for which the percent response FL1 was 13.3% (inactive) and 14.1% (inactive); the percent response FL8 was 113% and 112%.
